Data on 14 molecules can be found in PubChem BioAssay.

Active and inactive are the calls of the source.

Experiment [1] concerns Plasmodium falciparum Sir2 (PF13_0152, Sir2A). The experiment can be described thus: Plasmodium falciparum Sir2A binding compounds – biochemical, small-molecule microarray, 635 nm fluorescence, primary screen (AID 1098).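 Note: score merges spot fluorescence intensity with its signal-to-noise ratio.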 As to conditions: fluorescence 635 nm, higher = more signal.
The nature of experiment [2]: probe aDKK1 binding to arrayed compounds – biochemical, biotinylated probe, 635/667 nm fluorescence, primary screen (AID 1099).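 Note: score merges 667nm spot fluorescence with signal to noise across triplicate slides; reference of the scale not given here.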 As to conditions: small-molecule microarray, higher = more signal.
Experiment [3] can be described thus: probe aCHRDL2 binding to arrayed compounds – biochemical, biotinylated probe, 635/667 nm fluorescence, primary screen (AID 1100). The following applies: small-molecule microarray, higher = more signal.
Experiment [4] can be described thus: change in splice reporter luminescence, either direction, cell-based, HEK293, spliceosome inhibition project, primary screen (AID 1101).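 Note: HEK293 cells carrying a splicing-competent luciferase reporter gene; test concentration not given here.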 The following applies: HEK293 splicing luciferase reporter, 24 h, higher = more signal, called active from +8 up or from −8 down. A general note: Reporter assays use an easily measured gene product as a stand-in for the process of interest.

In experiment [5] the target is Fibroblast growth factor 10 (Homo sapiens) (UniProt O15520). The experiment can be described thus: compounds binding fibroblast growth factor 10 – biochemical, small-molecule microarray, 635 nm fluorescence, primary screen (AID 1102). As to conditions: FGF10 binding, fluorescence 635 nm, higher = more signal.
Experiment [6] deals with glycogen synthase kinase-3 (GSK3A per assay name; protocol says GSK3B). In words: compounds binding glycogen synthase kinase-3 – biochemical, small-molecule microarray, 635 nm fluorescence, GSK3A, primary screen (AID 1103). Note: the record names both GSK3A and GSK3B. The following applies: fluorescence 635 nm, higher = more signal.
The target in experiment [7] is Epidermal growth factor receptor (Homo sapiens) (UniProt P00533). The experiment can be described thus: compounds binding epidermal growth factor receptor – biochemical, small-molecule microarray, 635 nm fluorescence, primary screen (AID 1104).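 Note: score merges 667 nm emission intensity with spot signal to noise over triplicate slides.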 As to conditions: EGFR binding, higher = more signal.
Experiment [8] addresses Follistatin-related protein 3 (Homo sapiens) (UniProt O95633). In words: compounds binding follistatin-related protein 3 – biochemical, small-molecule microarray, 635 nm fluorescence, primary screen (AID 1105).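 Note: score merges emission near 667 nm and signal to noise per printed spot across three slides.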 As to conditions: FSTL3 binding, higher = more signal.
The target in experiment [9] is Dickkopf-related protein 1 (Homo sapiens) (UniProt O94907). The experiment can be described thus: small molecules binding DKK1 protein – biochemical, small-molecule microarray, 635 nm fluorescence scan, primary screen (AID 1106).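 Note: score merges emission near 667 nm with signal to noise over three replicate slides.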 The following applies: higher = more signal.
Experiment [10] deals with Inhibin beta A chain (activin A). The experiment can be described thus: small molecules binding activin A – biochemical, small-molecule microarray, 635 nm fluorescence scan, primary screen (AID 1107).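 Note: mouse activin A protein probed at 4.33 µg/mL on printed slides; score merges bound-protein fluorescence near 667 nm with spot signal-to-noise.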 The following applies: INHBA, higher = more signal.

Sequence of Dickkopf-related protein 1 (Homo sapiens) (O94907 whole entry, looked up): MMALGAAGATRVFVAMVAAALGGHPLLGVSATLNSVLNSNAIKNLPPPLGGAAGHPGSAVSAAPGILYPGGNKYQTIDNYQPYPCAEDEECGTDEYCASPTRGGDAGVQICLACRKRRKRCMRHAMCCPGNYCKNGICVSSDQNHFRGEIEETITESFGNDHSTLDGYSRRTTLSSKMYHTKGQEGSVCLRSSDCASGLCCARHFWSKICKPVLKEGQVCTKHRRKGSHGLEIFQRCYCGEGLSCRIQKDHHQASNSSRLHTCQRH
Sequence of Follistatin-related protein 3 (Homo sapiens) (O95633 whole entry, looked up): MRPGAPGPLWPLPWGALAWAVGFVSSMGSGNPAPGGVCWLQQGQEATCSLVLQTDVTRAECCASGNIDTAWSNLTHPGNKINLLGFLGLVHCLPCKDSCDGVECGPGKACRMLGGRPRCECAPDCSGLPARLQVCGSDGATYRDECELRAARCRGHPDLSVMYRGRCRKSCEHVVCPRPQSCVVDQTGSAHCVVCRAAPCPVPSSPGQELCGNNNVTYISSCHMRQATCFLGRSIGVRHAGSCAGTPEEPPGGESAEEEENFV
Sequence of Fibroblast growth factor 10 (Homo sapiens) (O15520 whole entry, looked up): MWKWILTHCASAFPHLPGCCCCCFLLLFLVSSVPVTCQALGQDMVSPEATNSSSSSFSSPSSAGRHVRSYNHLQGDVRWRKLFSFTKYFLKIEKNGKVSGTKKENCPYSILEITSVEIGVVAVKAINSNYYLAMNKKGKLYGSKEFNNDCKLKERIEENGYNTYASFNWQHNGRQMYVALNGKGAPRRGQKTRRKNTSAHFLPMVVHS
Sequence of Epidermal growth factor receptor (Homo sapiens) (P00533 whole entry, looked up): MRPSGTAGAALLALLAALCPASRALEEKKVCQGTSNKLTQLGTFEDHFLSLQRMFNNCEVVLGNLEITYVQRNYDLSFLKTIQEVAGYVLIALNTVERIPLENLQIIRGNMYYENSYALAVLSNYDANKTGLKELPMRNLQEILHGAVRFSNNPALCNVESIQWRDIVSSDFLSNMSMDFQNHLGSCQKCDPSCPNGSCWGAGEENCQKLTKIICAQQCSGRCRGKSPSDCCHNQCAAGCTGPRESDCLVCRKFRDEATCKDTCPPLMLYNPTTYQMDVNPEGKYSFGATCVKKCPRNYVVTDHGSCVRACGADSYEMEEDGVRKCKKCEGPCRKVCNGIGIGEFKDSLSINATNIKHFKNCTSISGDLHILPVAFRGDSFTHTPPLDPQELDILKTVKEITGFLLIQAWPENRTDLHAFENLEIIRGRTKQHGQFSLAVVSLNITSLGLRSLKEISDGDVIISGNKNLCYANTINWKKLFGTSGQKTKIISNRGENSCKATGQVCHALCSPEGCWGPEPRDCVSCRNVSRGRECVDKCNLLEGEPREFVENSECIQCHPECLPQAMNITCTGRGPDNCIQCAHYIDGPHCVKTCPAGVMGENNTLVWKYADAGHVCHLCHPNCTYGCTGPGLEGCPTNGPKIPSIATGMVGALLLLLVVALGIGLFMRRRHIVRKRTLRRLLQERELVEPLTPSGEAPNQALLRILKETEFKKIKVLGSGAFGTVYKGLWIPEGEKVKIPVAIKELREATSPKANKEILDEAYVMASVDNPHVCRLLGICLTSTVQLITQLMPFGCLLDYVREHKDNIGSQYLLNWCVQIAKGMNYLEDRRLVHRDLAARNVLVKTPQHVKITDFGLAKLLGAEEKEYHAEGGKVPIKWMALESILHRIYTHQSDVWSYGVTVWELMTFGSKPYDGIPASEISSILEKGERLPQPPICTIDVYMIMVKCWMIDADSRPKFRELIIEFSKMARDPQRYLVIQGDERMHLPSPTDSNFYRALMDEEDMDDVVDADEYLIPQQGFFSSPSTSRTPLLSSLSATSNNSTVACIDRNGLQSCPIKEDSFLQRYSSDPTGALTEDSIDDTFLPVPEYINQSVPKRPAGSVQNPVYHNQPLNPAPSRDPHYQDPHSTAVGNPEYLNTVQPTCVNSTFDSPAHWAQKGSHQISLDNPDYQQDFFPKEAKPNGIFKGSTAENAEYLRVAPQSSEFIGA

For the molecule `CC1=C2[C@@H](CCc3ccccc3)OB(O)C[C@@H]2n2c(=O)n(-c3ccccc3)c(=O)n2C1`, the composite z-score in experiment [1] was 0.897; in [2] it was -0.0992; in [3], -0.339; in experiment [5], 0.355; in [6] it was 0.255; in experiment [7] it was 0.249. The composite z-score in experiment [8] was 0.894; in [9], 0.565; in experiment [10] it was 0.421. The z-score in experiment [4] is 0.72 (inactive).
Turning to `COCCOC(=O)N1C(=O)[C@@]2(c3ccccc31)[C@H](c1ccc(O)cc1)N1[C@H](c3ccccc3)[C@H](c3ccccc3)OC(=O)[C@H]1[C@@H]2C(=O)N1CCc2cc(OC)c(OC)cc2C1`, the composite z-score in [1] is 1.25; in experiment [2] it was 0.203; in [3], 0.404; in [5], 1.36; in [6] it was 0.92; in experiment [7], 0.869. Also, the values for the composite z-score in [8], in experiment [9] and in experiment [10] were 1.03, 0.84 and 0.451, respectively. Also, the z-score in experiment [4] is -0.832 (inactive).
For the molecule `C=CCC(OC(C)=O)[C@@H]1[C@@H](N(Cc2cccc3ccccc23)C(=O)c2ccc(C)cc2)c2cc(OCCCO)ccc2N1C(=O)Cc1ccc(OC)cc1` (stereo not given in full), the composite z-score was 0.102 in experiment [1]; -0.413 in [2]; -0.281 in experiment [3]; -0.104 in experiment [5]; 0.0349 in [6]; 0.254 in experiment [7]. For the same molecule, the composite z-score in [8] was determined as 0.492; in experiment [9], 0.576; in [10], 1.05. In [4], the z-score was -1.53 (inactive).
In the case of `C=CCNC(=O)[C@@H]1[C@H]2C(=O)O[C@H](c3ccccc3)[C@H](c3ccccc3)N2[C@H](c2ccc(OCCO)cc2)[C@@]12C(=O)Nc1ccccc12`, the composite z-score was 1.06 in [1]; 0.454 in [2]; -0.0808 in experiment [3]; 0.772 in experiment [5]; 0.839 in experiment [6]; 0.254 in experiment [7]. Besides, the composite z-score was 0.774 in [8], 0.228 in experiment [9] and 0.344 in [10]. Moreover, in [4], the z-score is -0.0935 (inactive).
For `CN(C)CCCCCCNC(=O)[C@H]1C[C@H]2C(=O)N[C@@H](CCCCN)C(=O)N2[C@H]1c1ccc(O)cc1`, the composite z-score was found to be 2.14 in experiment [1]; 2.83 in [2]; 1.71 in [3]; 1.29 in experiment [5]; 1.48 in experiment [6]; 1.6 in experiment [7]. Moreover, the composite z-score in experiment [8] was determined as 1.65; in experiment [9], 2.15; in experiment [10], 1.45. Moreover, the z-score in [4] is 0.509 (inactive).
As to `CC(=O)C1=CCC(c2ccccc2)N(S(=O)(=O)c2ccc(C)cc2)C1` (stereo not given), the composite z-score in experiment [1] turned out to be 1.4; in experiment [2], 0.196; in [3] it was 0.469; in [5] it was 0.586; in experiment [6], 0.258; in experiment [7], 0.255. Moreover, the results for the composite z-score in experiment [8], in [9] and in experiment [10] were 1.01, 0.0538 and 1.12, respectively. In addition, the z-score in [4] was 0.0149 (inactive).
For `CC(C)(C)OC(=O)CC[C@@]1(C(=O)NCCN2CCOCC2)N=C(c2ccc(OCCCO)cc2)O[C@@H]1c1ccccc1`, the composite z-score was 1.48 in [1]; 1.06 in experiment [2]; 1.11 in experiment [3]; 1.01 in experiment [5]; 0.896 in experiment [6]; 0.335 in [7]. The composite z-score in experiment [8] is 1.05; in experiment [9] it was 0.126; in experiment [10], 0.767. Further, the z-score in experiment [4] was -1.16 (inactive).
For the molecule `CCN(CC)c1ccc(N2CC=CC34O[C@@H]5/C=C\CCCOC(=O)C5[C@H]3C(=O)N(C(CO)C(C)C)[C@@H]4C2=O)cc1` (stereo not given in full), the composite z-score in experiment [1] is 1.23; in experiment [2], -0.252; in [3], -0.0922; in [5], -0.711; in experiment [6] it was -0.748; in experiment [7], -1.05. The composite z-score is -0.8 in [8], -0.681 in [9] and 1.11 in experiment [10]. In experiment [4], the z-score is 0.167 (inactive).
For the molecule `COCCOC(=O)N1C(=O)[C@@]2(c3cc(C#CCNC(N)=O)ccc31)[C@H](C(=O)N1CCN(c3ncccn3)CC1)[C@H]1C(=O)O[C@H](c3ccccc3)[C@H](c3ccccc3)N1[C@@H]2c1ccccc1OCCO`, the composite z-score in experiment [1] came out at 1.2; in experiment [2], 0.265; in [3] it was 0.714; in [5], 1.13; in experiment [6] it was 0.0685; in [7], 0.736. For the same molecule, the composite z-score in [8] was determined as 1.24; in experiment [9] it was 1.7; in experiment [10], 1.02. Besides, in experiment [4], the z-score is -0.619 (inactive).
Take `COC(=O)c1c(CC[C@@H](CO)NC(=O)N[C@@H](Cc2ccccc2)Cn2cc(C3(O)CCCCC3)nn2)oc(C(C)=O)c1C(=O)OC`: the composite z-score in experiment [1] is 0.893; in experiment [2] it was -0.27; in experiment [3], -0.328; in [5], 1.31; in experiment [6], 0.819; in experiment [7], 0.346. In addition, the composite z-score in [8] was 0.873; in [9], 0.514; in experiment [10] it was 0.382. In addition, in experiment [4], the z-score was -2.62 (inactive).
For `[N-]=[N+]=NCc1ccccc1C[C@@]1(C(=O)NCC(O)CO)N=C(c2ccc(OCCCO)cc2)O[C@@H]1c1ccccc1CN=[N+]=[N-]` (stereo not given in full), the composite z-score in experiment [1] is 1.71; in experiment [2], -0.0331; in experiment [3], 0.884; in [5], 1.33; in experiment [6] it was 0.712; in experiment [7] it was -0.747. Also, the composite z-score in experiment [8] is -0.203; in experiment [9], -0.643; in [10] it was 0.688. Further, in [4], the z-score was 0.135 (inactive).
Regarding `CC(C)N1CC=CC23O[C@@H]4C=CCOC(=O)[C@@H]4[C@H]2C(=O)N(CCO)[C@@H]3C1=O` (stereo not given in full), the composite z-score in experiment [1] is 1.58; in experiment [2] it was -0.256; in experiment [3] it was 0.651; in [5], -1.61; in experiment [6] it was -0.897; in [7] it was -0.859. The composite z-score in [8] is -0.447; in experiment [9], -1.61; in [10], -0.223. For the same molecule, the z-score in [4] is -0.262 (inactive).
Turning to `Cc1ccc(S[C@]2(C(=O)O)CC(=O)N(C3Cc4ccccc4C3)[C@@H]2c2ccc(CO)cc2I)cc1`, the composite z-score in experiment [1] was 0.787; in [2], 0.425; in [3], 1.05; in experiment [5], -0.345; in experiment [6] it was -0.695; in [7] it was -1.04. In addition, the composite z-score in experiment [8] was -0.75; in [9], -0.649; in experiment [10] it was 1.11. Further, the z-score in experiment [4] is -0.0201 (inactive).
As to `COC(=O)[C@@]1(Cc2ccc(OC)cc2)[C@H]2c3cc(C(=O)N4CCCC4)n(Cc4ccccn4)c3C[C@H]2CN1C(=O)c1ccccc1`, the composite z-score was 0.987 in [1]; 1.33 in experiment [2]; 1.3 in [3]; 0.928 in experiment [5]; 1.2 in experiment [6]; -0.0442 in experiment [7]. In addition, the composite z-score in experiment [8] was 0.182; in experiment [9] it was -0.899; in experiment [10] it was 0.673. Besides, the z-score in experiment [4] was -3.17 (inactive).
